About 8,800 targets were measured; listed, in parts, are those with a hit and a random draw of the rest. About 0.5% of all pairs of compound and target were hits. Values without a mark were called inactive.
What was measured:
Assay in all cases: log2 fold change, soluble protein after heating vs DMSO (PISA); higher = thermal stabilisation; K562 lysate, 10 uM; active = over 0.2 and 3.5 SD of the protein, either way, in both replicates (recomputed)
vemurafenib = compound: CCCS(=O)(=O)Nc1ccc(F)c(C(=O)c2c[nH]c3ncc(-c4ccc(Cl)cc4)cc23)c1F [vemurafenib]
How it was run: (§1)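 K562 pellets were dounce-homogenised in PBS pH 7.4 with 1 mM MgCl2, and the crude extract at 1 mg/mL protein was treated with 10 μM compound for 30 min. Aliquots were heated for 3 min across 48°C-58°C, pooled, and brought to 0.5% NP-40 at 4°C; soluble protein was the supernatant after 21,000xg for 90 min. Soluble protein was quantified by TMTpro 16plex LC-MS/MS with channel sums equalised, and reported as log2 fold change in thermal stability against DMSO controls, with values from duplicates.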

[1] = compound: CCCS(=O)(=O)Nc1ccc(F)c(C(=O)c2c[nH]c3ncc(Cl)cc23)c1F
How it was run: as §1

barasertib = compound: CCN(CCCOc1ccc2c(Nc3cc(CC(=O)Nc4cccc(F)c4)[nH]n3)ncnc2c1)CCOP(=O)(O)O [barasertib]
How it was run: as §1

[2] = compound: CC[C@@H]1C(=O)N(C)c2cnc(Nc3ccc(C(=O)NC4CCN(C)CC4)cc3OC)nc2N1C1CCCC1
How it was run: as §1

volasertib = compound: CC[C@@H]1C(=O)N(C)c2cnc(Nc3ccc(C(=O)N[C@H]4CC[C@H](N5CCN(CC6CC6)CC5)CC4)cc3OC)nc2N1C(C)C [volasertib]
How it was run: as §1

[3] = compound: CCn1c(C(=O)N(C2CC2)C2CC2)cc2c3c(ncn3C)c(Nc3cc(C)n(C)n3)nc21
How it was run: as §1

[4] = compound: CCn1cc(-c2ccnc3[nH]c(-c4cccc(CN(C)C)c4)cc23)c(-c2ccc(NC(=O)N(C)C)cc2)n1
How it was run: as §1

[5] = compound: CN1CCC(CNc2ccc3ncc(-c4cccc(OC(F)(F)F)c4)n3n2)CC1
How it was run: as §1

saracatinib = compound: CN1CCN(CCOc2cc(OC3CCOCC3)c3c(Nc4c(Cl)ccc5c4OCO5)ncnc3c2)CC1 [saracatinib]
How it was run: as §1

sotrastaurin = compound: CN1CCN(c2nc(C3=C(c4c[nH]c5ccccc45)C(=O)NC3=O)c3ccccc3n2)CC1 [sotrastaurin]
How it was run: as §1

alvocidib = compound: CN1CC[C@H](c2c(O)cc(O)c3c(=O)cc(-c4ccccc4Cl)oc23)[C@H](O)C1 [alvocidib]
How it was run: as §1

Tubastatin A = compound: CN1CCc2c(c3ccccc3n2Cc2ccc(C(=O)NO)cc2)C1 [Tubastatin A]
How it was run: as §1

[6] = compound: CNC(=O)C1=CC=CC=C1NC2=NC(=NC=C2Cl)NC3=C(C=C(C=C3)N4CCOCC4)OC
How it was run: as §1

defactinib = compound: CNC(=O)c1ccc(Nc2ncc(C(F)(F)F)c(NCc3nccnc3N(C)S(C)(=O)=O)n2)cc1 [defactinib]
How it was run: as §1

[7] = compound: CNc1nc(-c2ccc3c(N)n[nH]c3c2)cc(N2C[C@@H](C(=O)NC3CCCCC3)CC[C@H]2C)n1
How it was run: as §1

encorafenib = compound: COC(=O)N[C@@H](C)CNc1nccc(-c2cn(C(C)C)nc2-c2cc(Cl)cc(NS(C)(=O)=O)c2F)n1 [encorafenib]
How it was run: as §1

[8] = compound: COC(=O)[C@H](CCSC)NC(=O)C1=C(C=C(C=C1)NC[C@H](CS)N)C2=CC=CC=C2
How it was run: as §1

alisertib = compound: COc1cc(Nc2ncc3c(n2)-c2ccc(Cl)cc2C(c2c(F)cccc2OC)=NC3)ccc1C(=O)O [alisertib]
How it was run: as §1

[9] = compound: COc1cc2nc(-c3cc(F)ccc3O)nc(N[C@@H]3CNC[C@H]3C(C)(C)O)c2cc1OC
How it was run: as §1

gefitinib = compound: COc1cc2ncnc(Nc3ccc(F)c(Cl)c3)c2cc1OCCCN1CCOCC1 [gefitinib]
How it was run: as §1

Chain of UniProt O75865 (O75865 whole entry, looked up): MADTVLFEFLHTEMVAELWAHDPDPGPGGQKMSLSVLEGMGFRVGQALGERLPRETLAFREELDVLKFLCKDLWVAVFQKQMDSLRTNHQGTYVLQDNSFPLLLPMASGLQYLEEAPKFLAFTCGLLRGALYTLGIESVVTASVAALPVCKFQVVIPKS
Chain of UniProt Q9H892 (Q9H892 whole entry, looked up): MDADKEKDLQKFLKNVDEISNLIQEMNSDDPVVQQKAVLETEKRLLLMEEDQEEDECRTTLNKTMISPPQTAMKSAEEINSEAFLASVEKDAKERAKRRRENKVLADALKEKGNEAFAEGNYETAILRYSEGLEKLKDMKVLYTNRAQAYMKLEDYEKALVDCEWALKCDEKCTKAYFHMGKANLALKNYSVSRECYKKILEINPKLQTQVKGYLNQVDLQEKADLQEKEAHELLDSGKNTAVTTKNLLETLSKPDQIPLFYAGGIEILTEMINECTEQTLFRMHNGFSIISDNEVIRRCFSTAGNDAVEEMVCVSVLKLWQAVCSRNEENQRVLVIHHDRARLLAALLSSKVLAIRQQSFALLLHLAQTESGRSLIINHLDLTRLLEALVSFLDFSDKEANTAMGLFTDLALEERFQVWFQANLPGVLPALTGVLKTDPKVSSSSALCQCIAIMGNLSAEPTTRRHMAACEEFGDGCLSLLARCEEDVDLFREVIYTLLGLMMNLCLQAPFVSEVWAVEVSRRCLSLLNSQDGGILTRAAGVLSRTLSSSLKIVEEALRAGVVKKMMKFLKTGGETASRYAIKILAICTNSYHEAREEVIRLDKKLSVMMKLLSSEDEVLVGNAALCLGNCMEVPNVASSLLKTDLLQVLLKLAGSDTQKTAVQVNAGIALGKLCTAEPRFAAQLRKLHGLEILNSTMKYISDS
Chain of UniProt P0DPH7 (P0DPH7 whole entry, looked up): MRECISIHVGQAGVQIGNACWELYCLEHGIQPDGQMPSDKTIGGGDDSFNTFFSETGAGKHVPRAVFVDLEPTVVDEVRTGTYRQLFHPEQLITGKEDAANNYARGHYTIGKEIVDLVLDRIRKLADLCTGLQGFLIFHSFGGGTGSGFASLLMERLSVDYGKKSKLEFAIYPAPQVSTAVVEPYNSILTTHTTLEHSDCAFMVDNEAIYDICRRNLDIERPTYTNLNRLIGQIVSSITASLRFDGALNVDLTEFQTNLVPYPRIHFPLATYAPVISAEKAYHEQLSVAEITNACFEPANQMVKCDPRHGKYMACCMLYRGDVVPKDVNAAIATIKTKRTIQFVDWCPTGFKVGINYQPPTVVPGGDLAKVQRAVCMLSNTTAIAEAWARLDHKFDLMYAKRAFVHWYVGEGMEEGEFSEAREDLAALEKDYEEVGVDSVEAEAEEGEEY
Chain of UniProt P04818 (P04818 whole entry, looked up): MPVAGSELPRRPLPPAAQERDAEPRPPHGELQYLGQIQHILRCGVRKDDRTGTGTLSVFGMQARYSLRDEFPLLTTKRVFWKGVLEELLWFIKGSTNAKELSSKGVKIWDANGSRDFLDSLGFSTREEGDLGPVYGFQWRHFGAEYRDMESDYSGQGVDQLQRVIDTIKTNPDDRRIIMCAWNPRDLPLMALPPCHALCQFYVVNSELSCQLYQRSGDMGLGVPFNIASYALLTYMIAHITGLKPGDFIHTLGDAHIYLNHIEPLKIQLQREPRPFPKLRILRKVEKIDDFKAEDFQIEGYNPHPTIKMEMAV
Chain of UniProt Q14258 (Q14258 whole entry, looked up): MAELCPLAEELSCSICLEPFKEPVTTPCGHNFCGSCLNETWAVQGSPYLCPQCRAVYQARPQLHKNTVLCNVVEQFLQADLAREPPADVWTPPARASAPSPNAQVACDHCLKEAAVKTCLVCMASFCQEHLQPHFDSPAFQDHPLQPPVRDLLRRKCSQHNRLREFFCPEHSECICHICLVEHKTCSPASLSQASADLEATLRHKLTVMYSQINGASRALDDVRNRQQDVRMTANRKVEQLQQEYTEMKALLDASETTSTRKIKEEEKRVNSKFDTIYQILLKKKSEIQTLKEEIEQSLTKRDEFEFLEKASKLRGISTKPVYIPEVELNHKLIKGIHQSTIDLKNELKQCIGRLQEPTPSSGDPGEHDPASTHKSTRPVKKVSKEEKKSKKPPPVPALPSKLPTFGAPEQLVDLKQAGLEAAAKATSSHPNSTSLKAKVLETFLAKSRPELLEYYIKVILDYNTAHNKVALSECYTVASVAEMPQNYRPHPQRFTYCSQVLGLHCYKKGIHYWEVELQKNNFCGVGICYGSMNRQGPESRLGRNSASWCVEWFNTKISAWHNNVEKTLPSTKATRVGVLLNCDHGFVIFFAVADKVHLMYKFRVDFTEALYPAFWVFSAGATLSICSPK
Chain of UniProt O43493 (O43493 whole entry, looked up): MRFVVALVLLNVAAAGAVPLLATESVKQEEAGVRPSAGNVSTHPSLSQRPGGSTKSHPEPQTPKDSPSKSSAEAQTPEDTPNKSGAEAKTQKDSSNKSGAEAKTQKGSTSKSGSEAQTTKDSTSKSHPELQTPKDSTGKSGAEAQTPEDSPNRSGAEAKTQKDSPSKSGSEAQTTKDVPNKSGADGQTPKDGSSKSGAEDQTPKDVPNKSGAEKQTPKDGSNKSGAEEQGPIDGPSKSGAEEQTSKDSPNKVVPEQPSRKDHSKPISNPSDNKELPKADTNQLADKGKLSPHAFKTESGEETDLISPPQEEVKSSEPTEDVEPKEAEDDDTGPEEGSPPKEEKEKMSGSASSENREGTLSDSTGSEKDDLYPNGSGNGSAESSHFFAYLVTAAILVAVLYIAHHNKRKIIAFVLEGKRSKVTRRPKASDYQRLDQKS
Chain of UniProt Q5BVD1 (Q5BVD1 whole entry, looked up): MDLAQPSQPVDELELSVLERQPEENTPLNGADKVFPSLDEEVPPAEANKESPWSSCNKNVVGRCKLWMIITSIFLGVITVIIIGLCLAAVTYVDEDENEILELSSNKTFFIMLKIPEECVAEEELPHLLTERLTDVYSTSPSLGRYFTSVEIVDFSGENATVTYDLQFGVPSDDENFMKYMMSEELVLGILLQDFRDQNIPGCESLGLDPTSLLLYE
Chain of UniProt A6NFQ2 (A6NFQ2 whole entry, looked up): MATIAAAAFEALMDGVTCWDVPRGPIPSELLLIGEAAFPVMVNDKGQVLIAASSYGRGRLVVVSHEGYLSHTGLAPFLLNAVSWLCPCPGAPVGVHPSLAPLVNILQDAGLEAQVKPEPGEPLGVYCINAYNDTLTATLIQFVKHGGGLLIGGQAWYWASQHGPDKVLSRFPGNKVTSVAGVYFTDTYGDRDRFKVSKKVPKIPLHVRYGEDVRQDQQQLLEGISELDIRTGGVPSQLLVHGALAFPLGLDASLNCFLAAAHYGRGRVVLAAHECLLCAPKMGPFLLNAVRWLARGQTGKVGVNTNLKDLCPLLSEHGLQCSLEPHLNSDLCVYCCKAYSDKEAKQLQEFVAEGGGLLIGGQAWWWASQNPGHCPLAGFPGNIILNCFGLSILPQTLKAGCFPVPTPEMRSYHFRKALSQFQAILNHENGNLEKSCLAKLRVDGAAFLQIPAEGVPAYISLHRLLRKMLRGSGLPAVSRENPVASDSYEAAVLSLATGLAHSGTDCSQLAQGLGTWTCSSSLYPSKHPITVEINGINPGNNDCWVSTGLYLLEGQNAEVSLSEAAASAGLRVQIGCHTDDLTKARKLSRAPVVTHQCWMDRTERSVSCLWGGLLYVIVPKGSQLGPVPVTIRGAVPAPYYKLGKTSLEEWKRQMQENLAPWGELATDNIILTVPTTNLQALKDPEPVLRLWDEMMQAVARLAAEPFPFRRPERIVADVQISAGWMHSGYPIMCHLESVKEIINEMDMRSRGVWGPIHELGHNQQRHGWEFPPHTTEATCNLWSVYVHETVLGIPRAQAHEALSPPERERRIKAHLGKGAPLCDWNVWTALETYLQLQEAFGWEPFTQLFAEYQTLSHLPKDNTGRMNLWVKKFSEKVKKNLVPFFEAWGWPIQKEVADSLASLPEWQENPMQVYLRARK
Chain of UniProt Q15813 (Q15813 whole entry, looked up): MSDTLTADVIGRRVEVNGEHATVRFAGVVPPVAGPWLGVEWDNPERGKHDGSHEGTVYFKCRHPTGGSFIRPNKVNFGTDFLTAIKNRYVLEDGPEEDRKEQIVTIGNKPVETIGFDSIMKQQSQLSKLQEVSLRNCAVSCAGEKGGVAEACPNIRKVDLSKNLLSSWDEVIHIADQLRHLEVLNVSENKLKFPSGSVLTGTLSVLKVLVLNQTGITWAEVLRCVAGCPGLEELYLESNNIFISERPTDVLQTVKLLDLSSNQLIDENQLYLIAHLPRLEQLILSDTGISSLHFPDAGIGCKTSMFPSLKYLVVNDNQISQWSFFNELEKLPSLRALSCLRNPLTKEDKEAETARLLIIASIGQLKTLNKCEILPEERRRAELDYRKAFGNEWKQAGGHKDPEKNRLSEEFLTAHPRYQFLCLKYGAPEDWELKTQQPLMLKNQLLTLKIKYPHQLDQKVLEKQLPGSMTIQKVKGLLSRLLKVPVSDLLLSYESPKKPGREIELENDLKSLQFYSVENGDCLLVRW
Chain of UniProt Q15628 (Q15628 whole entry, looked up): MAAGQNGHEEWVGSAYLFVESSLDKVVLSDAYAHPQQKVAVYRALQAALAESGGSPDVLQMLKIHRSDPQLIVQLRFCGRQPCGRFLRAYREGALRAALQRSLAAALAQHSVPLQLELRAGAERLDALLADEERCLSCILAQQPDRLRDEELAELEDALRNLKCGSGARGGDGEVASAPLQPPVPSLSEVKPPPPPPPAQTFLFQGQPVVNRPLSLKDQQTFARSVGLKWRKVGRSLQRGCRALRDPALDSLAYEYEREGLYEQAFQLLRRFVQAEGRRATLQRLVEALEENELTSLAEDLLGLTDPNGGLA

Row | Target | log2 fold change (vemurafenib) | log2 fold change [1] | log2 fold change (barasertib) | log2 fold change [2] | log2 fold change (volasertib) | log2 fold change [3] | log2 fold change [4] | log2 fold change [5] | log2 fold change (saracatinib) | log2 fold change (sotrastaurin) | log2 fold change (alvocidib) | log2 fold change (Tubastatin A) | log2 fold change [6] | log2 fold change (defactinib) | log2 fold change [7] | log2 fold change (encorafenib) | log2 fold change [8] | log2 fold change (alisertib) | log2 fold change [9] | log2 fold change (gefitinib)
1 | TRAPPC6A isoform 2 (UniProt O75865) | -0.144 | 0.027 | -0.001 | -0.288 (active) | -0.035 | -0.072 | -0.228 | -0.096 | 0.001 | -0.042 | 0.059 | -0.006 | 0.011 | -0.026 | -0.017 | -0.142 | -0.027 | -0.052 | 0 | -0.043
2 | TUBB6 (UniProt Q9BUF5) | 0.007 | 0.002 | -0.015 | 0.003 | -0.068 | -0.007 | -0.019 | 0.014 | 0.032 | -0.024 | 0.023 | -0.064 | 0.015 | 0.034 | 0.023 | 0.017 | 0.056 | 0.028 | 0.011 | -0.024
3 | UBR5 (UniProt O95071) | 0.004 | 0.035 | 0.045 | 0.006 | -0.031 | 0.01 | -0.029 | 0.003 | 0.019 | -0.005 | -0.011 | -0.084 | 0.002 | 0.016 | 0 | 0.025 | -0.044 | -0.028 | -0.005 | 0.014
4 | TRIP12 isoform 2 (UniProt Q14669) | 0.014 | 0.068 | 0.038 | -0.001 | -0.028 | 0.091 | -0.031 | 0.036 | -0.007 | 0.013 | 0.018 | -0.035 | 0.002 | 0.045 | -0.17 | 0.049 | -0.018 | 0.019 | -0.122 | 0.005
5 | TUBA3C (UniProt P0DPH7) | 0.037 | 0.021 | -0.011 | -0.041 | -0.026 | 0.012 | -0.062 | -0.013 | 0.013 | 0.048 | -0.012 | -0.15 | 0.01 | -0.013 | -0.018 | -0.037 | 0.042 | -0.023 | -0.035 | -0.005
6 | TBCE (UniProt Q15813) | 0.04 | 0.015 | 0.024 | -0.065 | -0.082 | 0.048 | -0.044 | -0.023 | 0.013 | 0.001 | -0.008 | -0.162 | -0.026 | 0.031 | -0.028 | -0.008 | 0.265 (active) | -0.008 | -0.006 | -0.006
7 | TCAF2 (UniProt A6NFQ2) | 0.052 | 0.041 | -0.048 | -0.027 | -0.049 | 0.045 | 0.003 | -0.05 | 0.004 | -0.017 | -0.016 | -0.183 | -0.026 | 0.067 | -0.026 | 0.006 | 0.044 | 0.03 | -0.067 | -0.042
8 | THADA (UniProt Q6YHU6) | -0.006 | 0.007 | 0.038 | -0.028 | -0.037 | 0.019 | -0.029 | 0.02 | 0.029 | 0.037 | -0.002 | -0.165 | 0.008 | 0.014 | -0.013 | 0.022 | 0.031 | 0.01 | 0.012 | 0.001
9 | TNIK isoform 4 (UniProt Q9UKE5) | 0.002 | -0.015 | -0.034 | 0.025 | 0 | 0.011 | 0.071 | 0.099 | 0.071 | 0.056 | -0.015 | -0.071 | 0.085 | 0.148 | -0.04 | -0.026 | -0.097 | -0.026 | 0.247 | -0.005
10 | TTC12 isoform 2 (UniProt Q9H892) | 0.025 | 0.061 | 0.053 | -0.049 | 0.063 | -0.121 | -0.208 | 0.079 | 0.038 | -0.055 | -0.024 | -0.279 | -0.06 | -0.05 | -0.041 | -0.052 | -0.03 | -0.145 | -0.043 | 0.137
11 | TRADD (UniProt Q15628) | -0.611 (active) | 0.052 | -0.002 | 0.07 | -0.023 | 0.065 | 0.014 | 0.001 | 0.011 | -0.023 | -0.029 | -0.066 | 0.021 | -0.092 | 0.021 | -0.012 | -0.241 | 0.009 | 0.004 | -0.03
12 | TYMS (UniProt P04818) | -0.009 | 0.006 | 0.022 | -0.053 | -0.041 | -0.004 | -0.035 | -0.064 | 0 | 0.008 | 0.015 | -0.023 | 0.017 | 0.002 | -0.018 | 0.013 | -0.006 | 0.021 | 0.006 | -0.024
13 | TGOLN2 isoform 7 (UniProt O43493) | 0.02 | 0.023 | -0.023 | 0.05 | 0.035 | -0.094 | -0.012 | 0.036 | -0.033 | 0.06 | -0.053 | 0.003 | -0.052 | 0.005 | 0.045 | 0.014 | -0.031 | -0.059 | 0.02 | -0.048
14 | TRIM25 (UniProt Q14258) | 0.017 | 0.012 | 0.001 | -0.024 | -0.006 | -0.007 | 0.029 | -0.035 | -0.002 | -0.05 | 0.022 | -0.04 | 0.009 | -0.009 | 0.042 | -0.011 | -0.058 | -0.01 | -0.002 | -0.029
15 | TTMP isoform 3 (UniProt Q5BVD1) | 0.227 | 0.029 | -0.025 | 0.122 | 0.031 | -0.182 | -0.88 (active) | 0.316 | 0.012 | -0.029 | -0.347 | 0.24 | -0.105 | -0.088 | 0.36 | -0.06 | 0.06 | 0.119 | 0.129 | 0.02
16 | TMEM87A (UniProt Q8NBN3) | 0.032 | -0.007 | -0.025 | 0.008 | -0.006 | -0.026 | -0.114 | 0.332 (active) | -0.001 | 0.017 | -0.076 | -0.013 | -0.012 | -0.006 | -0.017 | 0.022 | -0.045 | -0.02 | 0.015 | 0.022
